Assay [1] in a line: HPAF-II 24hr Apoptosis Induction qHTS against the NCATS CANVASS Library (AID 1347356). Further: 0% is about no effect. In outline:
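Caspase-Glo 3/7 luminescence, read after 15 min room-temperature development, measures apoptosis in HPAF-II cells treated 24 h at 37 degrees C with an 11-point concentration series; 500 cells/well; doxorubicin control.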
In general terms: qHTS replaces the single test concentration by a dilution series.

Assay [2] is described as follows: HEK293 18hr Apoptosis Induction qHTS against the NCATS CANVASS Library (AID 1347357). Further: 0% is about no effect. In outline:
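HEK293 cells (500/well, DMEM + 10% FBS) treated with an 11-point series for 18 h at 37 degrees C. Caspase-3/7 activity read by Caspase-Glo luminescence after 15 min at room temperature.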

The nature of assay [3]: HEK293 24hr Apoptosis Induction qHTS against the NCATS CANVASS Library (AID 1347359). Further: 0% is about no effect. An outline of the steps: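 HEK293 cells (500/well, DMEM + 10% FBS) were exposed to compounds in an 11-point series for 24 hours at 37 degrees C, then caspase-3/7 activity was read by Caspase-Glo DEVD luciferase luminescence after 15 min.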
A short description of assay [4]: HPAF-II 18hr Apoptosis Induction qHTS against the NCATS CANVASS Library (AID 1347360). Further: 0% is about no effect. In outline:
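HPAF-II cells at 500/well were exposed for 18 h at 37 C to an 11-point compound series. Caspase-3/7 activity was read by Caspase-Glo luminescence after 15 min at RT.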

Assay [5] relates to NAD(P)H diaphorase (Clostridium kluyveri). As to the kind of experiment: Diaphorse counterscreen qHTS: Assay Interference Panel against the NCATS CANVASS Library (AID 1347362). Further: 0% is about no effect. An outline of the steps:
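Clostridium kluyveri diaphorase in PBS with 0.01% Tween-20 was preincubated 15 min at room temperature in the dark with compounds (11-point series). Resorufin fluorescence (ex 525/20, em 598/25) was read 5 min after adding resazurin/NADH.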

Assay [6] concerns the target Luciferin 4-monooxygenase (Photinus pyralis) (UniProt P08659). As to the kind of experiment: Firefly luciferase counterscreen qHTS: Assay Interference Panel against the NCATS CANVASS Library (AID 1347363). Further: series mostly up to about 57 µM; 0% is about no effect. In outline:
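Purified P. pyralis luciferase was added to compounds (11-point series) preincubated 15 min at room temperature with substrate containing 0.013 mM D-luciferin and 0.013 mM ATP; luminescence was read after 5 min.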
In general terms: A counterscreen serves to expose hits that act by an unwanted route or on another target.

Assay [7] can be described thus: KB-3-1 Cancer Cell Toxicity qHTS against the NCATS CANVASS Library (AID 1347366). Further: nearly all actives have a fitted effect of over 75% in size. An outline of the steps:
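KB-3-1 cells (500/well) in DMEM with 10% FBS were exposed to compounds for 72 h at 37C. Viability was read by CellTiter-Glo luminescence.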

Assay [8] can be described thus: qHTS for ATAD5 Agonist screened against the NCATS CANVASS Library (AID 1347367).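 Further: luciferase reporter driven by ATAD5 which rises upon DNA damage; 0% is about no effect.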 In outline:
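Luciferase reporter under ATAD5 control, stably integrated in HEK293T cells (2000/well). Compounds (11 points) incubated 16 h at 37C; viability read first by CellTiter-Fluor, then luminescence reporting ATAD5 activation. MMS positive control.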

Assay [9] is described as follows: G06 Cancer Cell Toxicity qHTS against the NCATS CANVASS Library (AID 1347368). Further: nearly all actives have a fitted effect of over 60% in size. Further: potency means the concentration at half of the fitted maximal effect. In outline:
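Viability measured by CellTiterGlo ATP luminescence after 72 hr at 37C, 5% CO2. Canine G06 glioma cells plated at 500/well. Compounds tested as 11-point qHTS titrations.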

A short description of assay [10]: MCF7 Cancer Cell Toxicity qHTS against the NCATS CANVASS Library (AID 1347369). On activity change, negative = cytotoxicity: series mostly up to about 46 µM; on the % scale 0 is the no-effect control and ±100 the full control effect. An outline of the steps: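 MCF7 cells (500/well) were exposed 72 h at 37 °C to compounds in an 11-point series. Viability was read as ATP content by CellTiterGlo luminescence.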
Assay [11] can be described thus: qHTS for ATAD5 Antagonist screened against the NCATS CANVASS Library (AID 1347370). Further: nearly all actives have a fitted effect of over 65% in size. Further: potency means the concentration at half of the fitted maximal effect.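 On activity change, negative = inhibition: HEK293T cells carrying an ATAD5 luciferase reporter co-treated with 10 µM 5-fluorouridine; series mostly up to about 46 µM; on the % scale 0 is the no-effect control and ±100 the full control effect.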 In outline: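 Compounds (11-point) co-dosed with 10 µM 5-FUrd for 16 h at 37 °C onto HEK293T-ATAD5 luciferase reporter cells. Viability measured by CellTiter-Fluor fluorescence, then ATAD5 reporter signal by luminescence.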
Assay [12] is described as follows: J3T Cancer Cell Toxicity qHTS against the NCATS CANVASS Library (AID 1347371). Further: series mostly up to about 46 µM; on the % scale 0 is the no-effect control and ±100 the full control effect. In outline: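 Cytotoxicity read as CellTiterGlo ATP luminescence after 72 h incubation (37C, 5% CO2) of J3T canine glioma cells (500/well) with an 11-point compound series.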
Assay [13] concerns the target Nuclear receptor subfamily 1 group I member 3 (Homo sapiens) (UniProt Q14994). Description: qHTS for Constitutive Androstane Receptor (CAR) Antagonist screened against the NCATS CANVASS Library (AID 1347372).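 Further: cells stimulated with 50 nM CITCO agonist so inhibition reflects antagonism; luciferase from CYP2B6 promoter reporter driven by hCAR in HepG2 cells; series mostly up to about 46 µM; on the % scale 0 is the no-effect control and ±100 the full control effect.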 An outline of the steps: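 Cells were seeded and left 4hr to attach, then received compound at 11 concentrations and 50 nM CITCO. Following 24hr incubation, fluorescence viability and luciferase luminescence were read sequentially.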

For assay [14] the target is unchanged. As to the kind of experiment: qHTS for Constitutive Androstane Receptor (CAR) Agonist screened against the NCATS CANVASS Library (AID 1347373).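 Further: every well also contained 1.5 µM PK11195 alongside the test compound.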 Further: potency means the concentration at half of the fitted maximal effect. On activation: 0% is about no effect. An outline of the steps: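 Agonist mode with 1.5uM PK11195 present: compounds for 24hr on HepG2-hCAR-CYP2B6 cells. CellTiter-Fluor fluorescence (ex 405, em 540 nm) gives viability; ONE-Glo luminescence reports CAR activation.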

Assay [15] can be described thus: 10-beta competent E. coli microbial cell viability qHTS against the NCATS CANVASS Library (AID 1347376). Further: series mostly up to about 46 µM; 0% is about no effect. In outline: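 Read-out: BacTiter-Glo ATP luminescence, taken 20 min after reagent addition. Beforehand, 10-beta competent E. coli at 0.2 OD had been incubated overnight at 37C with compounds at 11 concentrations.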
Assay [16] can be described thus: qHTS for H2AX Agonists against the NCATS CANVASS Library (AID 1347378). Further: 0% is about no effect. An outline of the steps:
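CHO-K1 cells (1000/well, overnight at 37C) exposed to compounds at several concentrations for 3 hr at 37C, 0.76% DMSO final. Lysates read by TR-FRET (phospho-H2AX S139 Eu-cryptate antibody / H2AX-d2 antibody) after 24 hr at room temperature; 665/615 nm ratio.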

Assay [17] is described as follows: Inflammasome Signaling qHTS Counterscreen: IL-1-beta AlphaLISA counterscreen against the NCATS CANVASS Library (AID 1347381).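 Further: cell-free check with purified IL-1β in medium and no THP-1 cells; series mostly up to about 57 µM; 0% is about no effect.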 An outline of the steps: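 Purified IL-1-beta (4 pg/well) + compound, 11-pt conc. series; acceptor beads 6 ug/mL + biotin-Ab 0.6 nM final, 1 h RT; SA-donor 24 ug/ml final, 30 min dark RT; read ex 680/em 615.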
The nature of assay [18]: Cytotoxicity qHTS for assessment of Hepg2 cells membrane integrity screened against the NCATS CANVASS Library (AID 1347387). In outline:
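Membrane damage quantified as fluorescent LDH-release signal (ex 560, em 590 nm) in HepG2 cells treated 5 hr at 37C. qHTS format, 11 concentrations spanning 0.59 nM - 46 uM final, cells plated at 2000 per well the night before.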

Assay [19] is described as follows: Viability qHTS for inhibitors of the SERCaMP assay screened against the NCATS CANVASS Library (AID 1347400). Further: series mostly up to about 92 µM; on the % scale 0 is the no-effect control and ±100 the full control effect; nearly all actives have a fitted effect of over 70% in size. In outline: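 CellTiter-Glo luminescence measured cytotoxicity after 48 h at 37C of compound treatment (11-point series). Cells were SH-SY5Y-GLuc SERCaMP MJH297 derivatives, seeded at 1000 per well 4 h beforehand.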
Assay [20] can be described thus: qHTS for Inflammasome Signaling Inhibitors: IL-1-beta AlphaLISA screen against the NCATS CANVASS Library (AID 1347379).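 Further: human THP-1 cells primed with LPS then triggered with ATP.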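 On activity change, negative = inhibition: secreted IL-1B measured as AlphaLISA emission at 615 nm; on the % scale 0 is the no-effect control and ±100 the full control effect; lower signal means less IL-1B release which is the wanted effect.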 An outline of the steps:
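Secreted IL-1B from human THP-1 cells quantified by AlphaLISA 16 hr after compound addition (final up to 57.5 uM). A 1 hr compound pretreatment preceded inflammasome activation with 250 ng/mL LPS plus 1.25 mM ATP (final).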

Values without a mark were called inactive. Inconclusive results are not listed. Active and inactive are the calls of the source. The call rests on the fitted dose curve; in most records, active means well fitted curve in the direction sought with a large enough effect; inconclusive means small, poorly fitted or top-dose-only effect, or another doubt; inactive means no such curve, though single readings can be large; an effect the other way counts as inactive or inconclusive.

Luciferin 4-monooxygenase (Photinus pyralis), sequence (P08659 whole entry, looked up): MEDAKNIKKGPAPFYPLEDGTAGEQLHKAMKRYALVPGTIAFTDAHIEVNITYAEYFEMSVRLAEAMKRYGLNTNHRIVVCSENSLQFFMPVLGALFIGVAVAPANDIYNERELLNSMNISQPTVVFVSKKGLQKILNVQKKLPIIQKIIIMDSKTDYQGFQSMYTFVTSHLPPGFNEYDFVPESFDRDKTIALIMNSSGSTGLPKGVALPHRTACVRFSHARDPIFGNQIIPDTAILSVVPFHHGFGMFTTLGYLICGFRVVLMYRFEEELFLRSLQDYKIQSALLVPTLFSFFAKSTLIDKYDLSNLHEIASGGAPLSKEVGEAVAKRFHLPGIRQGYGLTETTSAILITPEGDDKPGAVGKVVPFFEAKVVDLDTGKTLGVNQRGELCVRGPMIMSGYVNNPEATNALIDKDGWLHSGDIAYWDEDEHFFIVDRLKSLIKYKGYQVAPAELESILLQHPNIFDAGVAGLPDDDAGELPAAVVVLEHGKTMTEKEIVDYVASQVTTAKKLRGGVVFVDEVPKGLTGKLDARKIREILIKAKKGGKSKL
Nuclear receptor subfamily 1 group I member 3 (Homo sapiens), sequence (Q14994 whole entry, looked up): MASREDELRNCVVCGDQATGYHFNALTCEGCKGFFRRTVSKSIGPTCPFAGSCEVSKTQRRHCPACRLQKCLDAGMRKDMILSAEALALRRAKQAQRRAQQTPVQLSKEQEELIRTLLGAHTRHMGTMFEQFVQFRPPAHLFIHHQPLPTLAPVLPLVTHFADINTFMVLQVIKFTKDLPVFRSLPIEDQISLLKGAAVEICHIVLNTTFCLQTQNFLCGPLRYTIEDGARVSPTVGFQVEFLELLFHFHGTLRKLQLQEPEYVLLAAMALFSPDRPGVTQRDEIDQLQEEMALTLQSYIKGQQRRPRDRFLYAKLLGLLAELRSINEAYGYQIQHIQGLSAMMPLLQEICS

Regarding `COc1cc(C2OCC3C(c4ccc(O)c(OC)c4)OCC23)ccc1O` (configuration not stated), the values for the caspase activation in assay [1], in assay [2] and in assay [4] were 1.94% [at 9.19 µM], 1.93% [at 9.19 µM] and -1.71% [at 9.19 µM], respectively. Also, the activation in [3] was 6.68% [at 9.19 µM]; in [8] it was 3.68% [at 9.19 µM]; in [14], 1.13% [at 9.19 µM]; in assay [16] it was -3.74% [at 15.3 µM]. The activity change, negative = inhibition is 1.68% [at 11.5 µM] in assay [5]; 1.7% [at 11.5 µM] in assay [6]; -9.99% [at 9.19 µM] in assay [11]; 9.55% [at 9.19 µM] in assay [13]; -8.43% [at 11.5 µM] in assay [17]. In addition, the outcome in assay [7] and in assay [9] was “inactive [at 9.19 µM]” throughout. Moreover, the values for the activity change, negative = cytotoxicity in assay [10], in [12] and in assay [19] were -7.78% [at 9.17 µM], 0.397% [at 9.19 µM] and -10.2% [at 18.4 µM], respectively. Besides, the activity change, negative = cytotoxic in assay [15] was -5.45% [at 9.19 µM]. In assay [18], the cytotoxicity (LDH release) is 0.144 [at 9.19 µM].
`C/C(=C\CC[C@@H](C)[C@H]1CC[C@]2(C)C3=CCC4C(C)(C)[C@@H](O)C[C@@H](O)[C@]4(C)C3[C@H](O)C[C@@]12C)CO` (some centres not stated): the molecule was called inactive in assay [1], in assay [15], in assay [17] and in [18]. Moreover, the Potency result in assay [2], in assay [3], in [4], in assay [6], in [7] and in assay [8] was “inactive” each time. Moreover, the Potency entry in assay [9], in [10], in assay [11], in assay [12], in [13] and in [14] was “inactive” throughout. Besides, the Potency entry in assay [16], in assay [20] and in assay [19] was “inactive” in each case.
`COc1cc2c(cc1OC)[C@@H](c1ccc3c(c1)OCO3)C(C)C(C)C2=O` (some centres not stated): the molecule was called inactive in [1], in assay [15], in [17] and in assay [18]. Besides, the Potency entry in assay [2], in assay [3], in assay [4], in assay [5], in assay [6] and in assay [8] was “inactive” each time. The Potency entry in assay [10], in assay [12], in assay [13], in assay [16], in [20] and in assay [19] was “inactive” in each case. The figures for the Potency in [11] and in assay [14] were 26.3 µM (active) and 18.6 µM (active), respectively.
Turning to `C=CC(CCCCC)C1C(=O)NC(=O)C1C(=O)C1C2C(C)CC(C(=O)O)CC2CC1(O)C(=O)/C=C/C` (configuration not stated), the molecule was called inactive in assay [1], in assay [15], in [17] and in assay [18]. The Potency entry in assay [2], in [3], in assay [4], in assay [5], in assay [6] and in [7] was “inactive” throughout. Also, the Potency entry in assay [8], in assay [9], in [10], in [11], in assay [12] and in assay [13] was “inactive” in each case. For the same molecule, the Potency entry in assay [14], in [16], in assay [20] and in assay [19] was “inactive” in each case.
For the molecule `CC(C)=CC[C@H]1C[C@@]2(CC=C(C)C)C(=O)[C@](CC=C(C)C)(C(=O)C(C(=O)c3ccccc3)=C2O)C1(C)C`, the outcome in assay [1], in [15], in [17] and in assay [18] was inactive. Moreover, the Potency entry in assay [2], in assay [3], in [4], in assay [5], in [6] and in assay [8] was “inactive” in each case. Further, the Potency entry in assay [10], in [13], in [14], in assay [16] and in assay [19] was “inactive” in each case. Besides, the Potency in [9] is 20.9 µM (active).

(Values after PubChem BioAssay (NCATS).)
